The list is not random: actives were taken first. Their share in the collection is about 7.3%.
AmpC inh no detg: inhibitors of E. coli AmpC beta-lactamase without detergent | P00811 | AmpC nitrocefin hydrolysis, absorbance 480 nm, 0.0001% Triton | Potency, µM (highest dose often 57.1 µM), without a hit: top-dose activity change, negative = inhibition, most hits filed as inhibitors | hit rate 0.52% among 330,000 | AID 485341;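 note: potency is the fitted concentration of half-maximal effect; plate controls were no compound for no effect and no enzyme for full effect; nearly all actives have a fitted effect of over 20% in size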
Target sequence (P00811 whole entry, looked up): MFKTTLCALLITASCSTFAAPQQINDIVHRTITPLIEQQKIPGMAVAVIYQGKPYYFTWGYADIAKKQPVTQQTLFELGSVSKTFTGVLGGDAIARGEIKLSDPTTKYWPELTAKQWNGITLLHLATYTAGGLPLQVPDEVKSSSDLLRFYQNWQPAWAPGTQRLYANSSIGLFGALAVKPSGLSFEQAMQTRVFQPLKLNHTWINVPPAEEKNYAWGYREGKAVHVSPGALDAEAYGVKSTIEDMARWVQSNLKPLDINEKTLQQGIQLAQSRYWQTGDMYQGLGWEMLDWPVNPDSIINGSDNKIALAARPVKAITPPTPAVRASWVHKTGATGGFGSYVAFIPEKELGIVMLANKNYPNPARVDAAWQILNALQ
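AmpC (5.3 nM in the dispensed reagent) in 20 mM phosphate pH 7.0 with 0.01% (detergent screen) or 0.0001% Triton X-100 was preincubated with compounds for 15 min at room temperature. Nitrocefin was then added from an 800 uM solution, and hydrolysis was followed at 480 nm.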
AmpC detergent: blocks E. coli AmpC beta-lactamase in detergent assay | P00811 | AmpC hydrolysis of nitrocefin, absorbance 480 nm, 0.01% Triton | Potency, µM (doses to about 114 µM), for the others: at the top dose activity change, negative = inhibition, most hits filed as inhibitors | hit rate 0.041% among 370,000;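 note: potency is the fitted concentration of half-maximal effect; 0% = no-compound wells and -100% = no-enzyme wells; nearly all actives have a fitted effect of over 25% in size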
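AmpC (5.3 nM in the dispensed reagent) in 20 mM phosphate pH 7.0 with 0.01% (detergent screen) or 0.0001% Triton X-100 was preincubated with compounds for 15 min at room temperature. Nitrocefin was then added from an 800 uM solution, and hydrolysis was followed at 480 nm.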
HCMV inh: human cytomegalovirus inhibition; HFF cells, HCMV-luciferase reporter, 72 h; active compounds read low; activity change, negative = inhibition, % at 57.5 µM; hit rate 4.5% among 410,000; in the data active = activity change below about -60%; inconclusive = no clear call, values can overlap the other calls; inactive = above about -39%
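Compounds were evaluated in HFFs infected with an HCMV luciferase reporter virus (MOI 1 PFU/cell). Luciferase in lysates collected 72 h post infection served as the replication measure.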
FMDV antiviral: blocks foot and mouth disease virus | Potency, µM (series often up to 57.9 µM), without a hit: top-dose activity change, negative = inhibition, hits mostly inhibitors | FMDV antiviral cell-based qHTS | AID 1159524 | hit rate 1.2% among 410,000; calls by dose curve; tested in HEK293T cells; note: read-out not given here; potency is the fitted concentration of half-maximal effect; nearly all actives have a fitted effect of over 45% in size
HCV inh: blocks hepatitis C virus; Huh7.5.1 HCVcc-Cre infection, luciferase reporter, 44 h; Potency, µM (series often up to 41.8 µM), for inactives: at the top dose activity change, negative = inhibition, usual class: inhibitors; hit rate 3.4% among 340,000; note: potency is the fitted concentration of half-maximal effect
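Whole-lifecycle infectious HCVcc-Cre system; cells 1,000/well, compound then virus (~0.5 moi) added 4 h after plating, 44 h culture. Luciferase read 15 sec following 15 min substrate incubation, room temp.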
An asterisk follows results filed as active; u = inconclusive; x = no result given. Unless noted, calls come from the whole dose curve; as a rule, active = well fitted curve in the direction sought with a large enough effect; inconclusive = small, poorly fitted or top-dose-only effect, or another doubt; inactive = no such curve, though single readings can be large; an effect the other way counts as inactive or inconclusive. Unless noted, % is set by controls: 0 for no effect and ±100 for the full control effect.

SMILES	AmpC inh no detg	AmpC detergent	HCMV inh	FMDV antiviral	HCV inh
CC1CCCN(C(=O)CN(c2ccccc2)S(=O)(=O)c2ccc(F)cc2)C1 (stereo unspecified)	9.6%	-1.6%	-32.2	31.6%	5.3%
CCOC(=O)CC(=O)CSc1nc(CC)c(C)cc1C#N	-7.3%	-4.8%	-89.1*	11.0%	14.6%
Cc1ccc(NC(=O)c2cccc(NC(=O)/C=C/c3ccco3)c2)cc1C	-55.5%	u	-27.7	7.6%	u
CCCCC(=O)N=c1sc2c(OC)ccc(OC)c2n1C	-3.9%	0.6%	-38.8	-6.6%	-1.6%
COc1ccccc1C(=O)N=c1sc2c(C)ccc(OC)c2n1C	25.7%	-0.1%	-8.4	18.8%	u
Cc1cc(C(=O)COc2ccc(C#N)cc2)c(C)n1-c1ccc2c(c1)OCO2	-20.7%	u	-65.7*	u	-19.8%
N#CC1=C(SCC(=O)c2ccccc2)NC2=C(C(=O)CCC2)C1c1ccco1 (stereo unspecified)	-23.6%	8.8%	106.1	-11.9%	11.2µM*
COc1ccc(-n2c(C)cc(/C=N/Nc3nnc(C)n3N)c2C)cc1	44.3%	u	-22.7	-10.3%	11.2µM*
COc1ccc2c(c1)c(CC(=O)Nc1c(C)cccc1C)c(C)n2C(=O)c1ccc(Cl)cc1	x	-8.0%	-17.3	u	x
COc1ccc2c(c1)c(CC(=O)Nc1nnc(C3CC3)s1)c(C)n2C(=O)c1ccc(Cl)cc1	-25.3%	-4.5%	-75.8*	5.4%	13.9%
C=CCn1cc(CN2CCC(C(=O)Nc3cccc(-c4cccc(Cl)c4)c3)CC2)c(C)n1	148.5%	-9.5%	-38.7	u	5.01µM*
COc1ccc(CCNC(=O)c2cc(=O)c3cc(C)ccc3o2)cc1OC	35.8%	-12.2%	u	u	22.4µM*
COc1ccc2nc(C)cc(N/N=C/c3ccccc3)c2c1	-2.9%	-5.9%	x	-4.3%	10µM*
CC(C)CN(C(=O)CCC(=O)OCC(=O)N(C)c1ccccc1)c1c(N)n(CC(C)C)c(=O)[nH]c1=O	52.5%	-12.7%	-7.4	0.0%	6.0%
O=S1(=O)CC(N2CCN(CCO)CC2)CN1Cc1cn(Cc2ccc(C(F)(F)F)cc2)nn1 (stereo unspecified)	x	x	-17.5	-20.7%	x
COc1ccc(Cn2c(=O)[nH]c3cc(C(=O)N4CCN(Cc5ccccc5)CC4)ccc3c2=O)cc1	152.9%	-10.4%	-63.0*	14.1µM*	u
CN1CCN(c2ccc(NC(=O)c3sc4ccccc4c3Cl)cc2)CC1	11.1%	7.0%	u	0.6%	u
COC(=O)[C@]12CCCCC=C1N(CCC1=CCCCC1)C(=O)[C@H](CC(=O)N1CCC(c3ccccc3)CC1)C2	x	x	-8.9	0.0%	x
CCc1ccccc1NC(c1nnc(-c2cccc(F)c2)o1)c1ccc(F)cc1Cl (stereo unspecified)	x	13.0%	-13.5	-2.9%	x
CCC(=O)Nc1ccc2c(c1)OC[C@@H](C)N(Cc1cccc(F)c1)C[C@@H](C)[C@@H](OC)CN(C)C2=O	x	x	28.0	-14.4%	x
COc1cc(/C=C/c2nnc3c4ccccc4ncn23)cc(OC)c1OC	140.8%	-1.5%	19.4	0.0%	2.24µM*
CC(=O)OCC(=O)C1CCC2C3CCC4=CC(=O)C=CC4(C)C3CCC12C (stereo unspecified)	x	x	2.4	-19.4%	14.9%
Cc1ncc(CN2CCCC(C(=O)c3ccc(C(C)(C)C)cc3)C2)s1 (stereo unspecified)	134.5%	-1.5%	u	u	11.2µM*
CN(C)c1nc(OCCOC(=O)c2ccccc2)nc(N(C)C)n1	27.5%	u	-19.5	-0.8%	25.1µM*
O=C(CSc1nccc(=O)[nH]1)N1N=C2/C(=C/c3ccco3)CCCC2C1c1ccco1 (stereo unspecified)	7.2%	-6.5%	-11.4	-12.0%	-1.2%
SMILES	AmpC inh no detg	AmpC detergent	HCMV inh	FMDV antiviral	HCV inh
COc1cccc(NC(=O)N[C@H]2CC[C@@]34CCCN3C(=O)CCC[C@H]4[C@H]2C)c1	x	x	44.6	x	x
Cc1ccc(C(=O)N2N=C(c3cccc(NS(C)(=O)=O)c3)CC2c2cccs2)cc1 (stereo unspecified)	-10.7%	-3.0%	-60.0*	-12.4%	u
COc1ccc(OCC(=O)N2CCN(C(=O)c3ccc(OC)c(OC)c3)CC2)cc1	x	5.0%	22.1	15.5%	x
Cn1cccc1C(=O)OCc1csc(-c2ccccc2)n1	-24.7%	-6.0%	261.0	-5.5%	-21.6%
O=c1cnc2cnc(OCc3ccccc3)nc2n1Cc1ccc(F)cc1	x	x	x	-23.2%	x
COc1cc(/C=C/C(=O)Nc2ccc(OC)c(S(=O)(=O)N3CCOCC3)c2)ccc1OC(F)F	126.5%	x	-85.9*	u	0.251µM*
Cc1oc(-c2ccccc2NC(=O)C2CCCO2)nc1CNC(=O)c1cc(F)c(F)cc1F (stereo unspecified)	x	x	x	-6.2%	x
O=C(c1cc(COc2ccc3ncccc3c2)on1)N1CCCC1	32.8%	-1.6%	u	-23.4%	7.08µM*
CCCc1nc2ccc(C)cn2c1Cc1ccc(OC)cc1C	x	x	u	20.1%	x
CCC(C)NS(=O)(=O)c1ccc(S(=O)(=O)N2CC=C(c3ccc(F)cc3)CC2)cc1 (stereo unspecified)	-15.2%	-12.9%	-72.8*	u	u
COc1cccc(NC(=O)CSC2=C(C#N)C(c3ccco3)C3=C(CCCC3=O)N2)c1 (stereo unspecified)	-52.5%	-7.7%	46.0	13.9%	u
COC(=O)COc1ccc(S(=O)(=O)NCCC2=CCCCC2)cc1	0.141µM*	2.6%	-7.3	x	11.9%
CC(=O)Oc1ccc(C(=O)O)cc1OC(C)=O	-34.1%	3.9%	22.6	-29.0%	8.0%
COC(=O)c1cc(C)nc2c1c(=O)nc(SCc1c(C)cc(C)cc1C)n2C1CC1	x	17.3%	10.4	u	x
COc1cc2nc(CN(CCO)C3CS(=O)(=O)CC3O)nc(N3CCCCC3)c2cc1OC (stereo unspecified)	x	x	x	-3.0%	x
COc1ccc(C(=O)n2cc(C(=O)c3cc(C)ccc3O)cn2)cc1	-20.7%	-10.7%	-66.9*	-11.8%	8.4%
CC1CC2(C)Oc3ccccc3CC2C(C)C1CNCCCN(C)C (stereo unspecified)	63.3%	2.6%	-98.5*	u	u
O=[As](O)(O)c1ccc(N=Nc2ccc(O)cc2)cc1	-6.3%	-12.8%	-79.8*	32.4%	-23.5%
CC12CCC(=O)N1C(C(=O)NNC(=O)c1ccccc1F)CS2 (stereo unspecified)	-11.3%	-5.7%	22.7	-7.6%	4.0%
COC(=O)c1c(OCc2ccccn2)cc(=O)n2c1CCN(C(=O)c1n[nH]c3c1CCCC3)CC2	x	x	x	-10.5%	x
Cc1nc(C)c(CC(=O)N2CCOc3ccc(CN4CCOCC4)cc3C2)s1	x	x	x	-9.4%	x
CN(C)C(=O)c1cnc(-c2ccccc2)nc1-c1ccccc1	38.9%	2.8%	-62.2*	-12.8%	-8.8%
CCCC(c1nnnn1C1CCCCC1)N1C(=O)C(=O)c2ccccc21 (stereo unspecified)	x	x	-17.3	x	x
